Two molecules from the supplement of paper PMC8728848 can be followed below.

The sample as a whole holds a higher share of the strongest signals than the screen did.

Holding throughout (test): glycan array binding signal (z-score within array); higher = stronger binding
Holding throughout (details): glycan notation: IUPAC condensed, linker removed

For test [1], the target named is Fuc(a1-2)Gal(b1-3)GalNAc(b1-3)Gal. In a few lines:
(§1)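 Glycan array data came from 3228 arrays in the Consortium for Functional Glycomics database, and only arrays with an available protein sequence were kept. Glycan names were put into IUPAC-condensed notation, and columns mapping to the same glycan were averaged. The binding signal is a within-array Z-score, averaged across arrays of one protein sequence run at different concentrations or buffers and across linkers. A negative Z-score can be read as non-binding.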

The target of test [2] is Fuc(a1-2)Gal(b1-3)[Fuc(a1-4)]GlcNAc. The essentials: as §1
The target in test [3] is Fuc(a1-2)Gal6S(b1-3)GlcNAc6S. In a few lines: as §1
The target in test [4] is Fuc(a1-2)Gal6S(b1-4)Glc6S. In a few lines:
as §1

The target of test [5] is Fuc(a1-2)[Gal(a1-3)]Gal(b1-3)GlcNAc(b1-2)Man(a1-3)[Fuc(a1-2)[Gal(a1-3)]Gal(b1-3)GlcNAc(b1-2)Man(a1-6)]Man(b1-4)GlcNAc(b1-4)[Fuc(a1-6)]GlcNAc. In a few lines: as §1
Test [6] has as its target Fuc(a1-2)[Gal(a1-3)]Gal(b1-4)GlcNAc(b1-6)GalNAc. The essentials: as §1
Test [7] has as its target Fuc(a1-2)[GalNAc(a1-3)]Gal(b1-4)GlcNAc(b1-6)GalNAc. In a few lines: as §1
Test [8] concerns the target Fuc(a1-2)[GalNAc(b1-3)]Gal. The essentials:
as §1

Test [9] addresses Fuc(a1-3)[Gal3S(b1-4)]GlcNAc. The essentials: as §1
The target of test [10] is Fuc(a1-3)[Gal3S(b1-4)]GlcNAc6S. In a few lines:
as §1

In test [11] the target is Fuc(a1-3)[GalNAc(b1-4)]GlcNAc. In a few lines: as §1
The target in test [12] is Gal(a1-3)Fuc(a1-2)Gal(b1-4)GlcNAc(b1-3)[Gal(a1-3)Fuc(a1-2)Gal(b1-4)GlcNAc(b1-6)]GalNAc. The essentials:
as §1

Test [13] deals with Gal(a1-3)Gal(b1-4)GlcNAc(b1-3)GalNAc. In a few lines:
as §1

Test [14] concerns the target Gal(a1-4)Gal(b1-4)GlcNAc(b1-3)Gal(b1-4)Glc. In a few lines:
as §1

The target in test [15] is Gal(b1-3)GlcNAc(b1-3)GalNAc. In a few lines:
as §1

The target of test [16] is Gal(b1-3)[Fuc(a1-4)]GlcNAc(b1-2)Man(a1-3)[Gal(b1-3)[Fuc(a1-4)]GlcNAc(b1-2)Man(a1-6)]Man(b1-4)GlcNAc(b1-4)[Fuc(a1-6)]GlcNAc. The essentials: as §1
The target of test [17] is Gal(b1-4)GlcNAc(b1-3)Gal(b1-4)GlcNAc(b1-3)Gal(b1-4)GlcNAc(b1-2)Man(a1-3)[Gal(b1-4)GlcNAc(b1-3)Gal(b1-4)GlcNAc(b1-3)Gal(b1-4)GlcNAc(b1-2)Man(a1-6)]Man(b1-4)GlcNAc(b1-4)[Fuc(a1-6)]GlcNAc. In a few lines:
as §1

The target of test [18] is Gal(b1-4)GlcNAc(b1-3)Gal(b1-4)GlcNAc(b1-6)[Gal(b1-3)]GalNAc. In a few lines: as §1
In test [19] the target is Gal3S(b1-4)Glc6S. In a few lines: as §1
Test [20] addresses Gal3S(b1-4)GlcNAc6S. The essentials:
as §1

In test [21] the target is Gal3S4S(b1-4)GlcNAc. The essentials:
as §1

In test [22] the target is Gal3S6S(b1-4)GlcNAc. The essentials:
as §1

The target in test [23] is Gal3S6S(b1-4)GlcNAc6S. The essentials: as §1
The target in test [24] is Gal4S6S(b1-4)GlcNAc. The essentials:
as §1

For test [25], the target named is Gal6S(b1-3)GlcNAc6S. In a few lines:
as §1

Test [26] has as its target Gal6S(b1-4)GlcNAc6S. In a few lines: as §1
Test [27] concerns the target GalNAc(a1-3)GalNAc(b1-3)Gal(a1-4)Gal(b1-4)Glc. The essentials: as §1
Test [28] has as its target GalNAc(b1-3)Gal(a1-6)Gal(b1-4)Glc. The essentials: as §1
The target in test [29] is GalNAc(b1-4)GlcNAc. In a few lines:
as §1

Test [30] has as its target Glc(a1-4)Glc(a1-4)Glc(a1-4)Glc. The essentials: as §1
Test [31] has as its target Fuc(b1-3)GlcNAc. In a few lines:
as §1

Test [32] concerns the target Gal(a1-3)Gal(b1-4)GlcNAc. In a few lines: as §1
The target of test [33] is Gal(a1-3)GalNAc. The essentials:
as §1

Test [34] has as its target Gal(b1-4)GlcNAc(b1-3)GalNAc. In a few lines:
as §1

For test [35], the target named is GlcNAc(b1-2)Gal(b1-3)GalNAc. The essentials:
as §1

Test [36] deals with GlcNAc(b1-4)GlcNAc(b1-4)GlcNAc. In a few lines:
as §1

For test [37], the target named is Neu5Ac(a2-3)Gal(b1-3)GalNAc. The essentials: as §1
The target of test [38] is Neu5Ac(a2-3)Gal(b1-3)[Neu5Ac(a2-3)Gal(b1-4)]GlcNAc. In a few lines: as §1
For test [39], the target named is Neu5Ac(a2-3)Gal(b1-4)[Fuc(a1-3)]GlcNAc(b1-3)Gal(b1-4)[Fuc(a1-3)]GlcNAc(b1-3)Gal(b1-4)[Fuc(a1-3)]GlcNAc. The essentials: as §1
In test [40] the target is Neu5Ac(a2-8)Neu5Ac(a2-8)Neu5Ac. In a few lines: as §1
For test [41], the target named is Neu5Gc(a2-3)Gal(b1-3)[Fuc(a1-4)]GlcNAc. In a few lines: as §1
The target of test [42] is Neu5Gc(a2-3)Gal(b1-4)Glc. The essentials:
as §1

With KILRGVCKKIMRTFLRRISKDILTGKK [NK2 (Sus scrofa)], the “glycan array binding signal (z-score)” value in [1] is 0.02; in [2] it was -0.178; in [3], 2.03; in [4] it was 2.24; in [5], 0.527; in test [6] it was 0.282. Further, the “glycan array binding signal (z-score)” value is -1.05 in test [7]; -0.991 in [8]; 0.36 in [9]; 1.58 in test [10]; 0.101 in test [11]; -0.533 in test [12]. In addition, the “glycan array binding signal (z-score)” value in test [13] is 0.826; in [14] it was 0.785; in [15] it was -0.33; in [16], -0.004; in [17], 0.462; in [18], 2.04. Besides, the “glycan array binding signal (z-score)” value in [19] came out at 1.67; in test [20] it was 4.29; in test [21], 2.81; in test [22], 2.92; in [23], 3.98; in test [24], 2.26. Besides, the “glycan array binding signal (z-score)” value is 3.16 in [25]; 2.85 in test [26]; -0.58 in [27]; -0.616 in test [28]; -0.865 in [29]; 0.05 in [30].

B1: Siglec-G (Mus musculus), Q80ZE3 (protein)
chain: MSLLLFLLSFLLDGPQGQMESYFLQVQRIVKAQEGLCIFVPCSFSSPEGKWLNRSPLYGYWFKGIRKPSLSFPVATNNKDKVLEWEARGRFQLLGDISKKNCSLLIKDVQWGDSTNYFFRMERGFERFSFKEEFRLQVEALTQKPDIFIPEVLEPGEPVTVVCLFSWTFNQCPAPSFSWMGDAVSFQESRPHTSNYSVLSFIPGLQHHDTELTCQLDFSRMSTQRTVRLRVAYAPRSLAISIFHDNVSVPDLHENPSHLEVQQGQSLRLLCTADSQPPATLSWVLEDQVLSWSSPVGSRTLALELPWVKAGDSGHYTCQAENRLGSQQHTLDLSVLYPPQDLRVTVSQANRTVLEILRNAISLPVLEGQSLCLVCVTYSNPPANVSWAWVTQTLIPIQSSEPGVLELPLVQREHEGEFTCAAQNPLGAQRISLSLSVHYPPQMSSPSCSWEAKGLHCNCSSRAWPAPSLRWRLGEGLLEGNSSNASFTVTFSSLGPWVNSSLSLLQELGPSLWLSCESWNTHGAQTTSVLLLPDKDSATAFSKGAVLGFGITALLALCLIVVIVKTLQKKGTQEEPSRPKLSRGSTILDYINVVPKTRSLARNWKAEPDAPSRSSPLDTHFPKPKKKQKDPHFTYPGCPDPTSSSQVPVSENNPEELHYAALNFSRLRLQETQDPQDTYSDYTEVRVH
Take B1: the “glycan array binding signal (z-score)” value was -0.186 in test [1]; 1.54 in [31]; -0.064 in [32]; -0.268 in test [33]; -0.134 in test [34]; -0.21 in [35]. Further, the “glycan array binding signal (z-score)” value in [36] was -0.138; in [37], 0.414; in test [38] it was 0.903; in test [39], 1; in test [40] it was 1.22; in test [41] it was 0.241. Also, the “glycan array binding signal (z-score)” value in [42] was -0.022.
